According to PubChem BioAssay AID1851 (National Center for Advancing Translational Sciences (NCATS), 2009):
Where “and” joins values, the source holds several entries; their conditions need not be identical. Identical values can stand only once. The whole screen tested about 16,000 compounds, of which about 2,600 (16%) were called active. Inconclusive results (about 20%) are left out. The call rests on the fitted dose curve; in most records, active means well fitted curve in the direction sought with a large enough effect; inconclusive means small, poorly fitted or top-dose-only effect, or effect the other way; inactive means no such curve, though single readings can be large or run the other way. Not all results are given here.
On the % scale 0 is the no-effect control and ±100 the full control effect.

What follows are molecules tested against Cytochrome P450 2D6 (Homo sapiens) (UniProt P10635) (assay: Cytochrome panel assay with activity outcomes). Conditions: recombinant CYP, pro-luciferin dealkylation, luminescence, p450-cyp2d6; series mostly up to 57.1 µM.
Cytochrome P450 2D6 (Homo sapiens), sequence (P10635 whole entry, looked up): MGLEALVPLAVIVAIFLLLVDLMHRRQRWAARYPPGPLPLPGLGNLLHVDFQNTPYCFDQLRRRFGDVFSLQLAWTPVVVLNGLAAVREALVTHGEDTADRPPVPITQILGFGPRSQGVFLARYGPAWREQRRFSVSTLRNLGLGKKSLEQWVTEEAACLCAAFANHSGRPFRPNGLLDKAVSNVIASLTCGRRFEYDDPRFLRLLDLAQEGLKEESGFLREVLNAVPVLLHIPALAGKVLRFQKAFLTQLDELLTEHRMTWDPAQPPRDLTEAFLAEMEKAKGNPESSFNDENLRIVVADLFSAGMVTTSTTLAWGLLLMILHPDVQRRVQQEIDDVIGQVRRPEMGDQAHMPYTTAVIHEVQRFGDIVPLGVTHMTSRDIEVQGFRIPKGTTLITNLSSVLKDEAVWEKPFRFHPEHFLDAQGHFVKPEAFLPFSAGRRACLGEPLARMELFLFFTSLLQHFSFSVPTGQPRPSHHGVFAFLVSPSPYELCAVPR
With `C[N+]1(CCCC[N+]2(C)CCCCCCC2)CCCCCCC1` the activity, negative = inhibition was -7.84% [at 11.4 µM] (inactive).
For `O=C(Nc1cccnc1Cl)C1c2ccccc2Oc2ccccc21`, the AC50 was “inactive”.
In the case of `CCc1ccc(NC(=O)CSc2nc3cc(C(=O)OC)ccc3c(=O)n2Cc2ccco2)cc1`, the AC50 is reported as “inactive”.
In the case of `CC(=O)OC[C@@H]1O[C@H](C/C=N\O[C@@H](C)CN2CCCc3nc(C)c(C)cc32)C=C[C@@H]1OC(C)=O`, the AC50 is reported as 3.16 µM (active).
With `CC(N)=NCc1cccc(CN)c1` the AC50 was “inactive”.
For `CCOC(=O)CN1C(=O)Nc2ccc(Br)cc2C1c1ccccc1` (stereo not drawn), the AC50 was “inactive”.
In the case of `S=C1SCN(CCN2CCOCC2)CN1Cc1ccccc1`, the AC50 is reported as 12.6 µM (active).
With `CCNc1ncc2nc(C)c(=O)n(C3CC3)c2n1` the AC50 was “inactive”.
With `CCOC(=O)C1=NOC(CNC(=O)C2=NOC(CNC(=O)c3c(-c4ccccc4Cl)noc3C)C2)C1` (stereo not drawn) the AC50 was “inactive”.
For `CN(Cc1cc2ccccc2[nH]c1=O)S(C)(=O)=O`, the AC50 was “inactive”.
With `O[C@@](CCN1CCCCC1)(c1ccccc1)C1CCCCC1` the AC50 was 5.01 µM (active) and 1.26 µM (active).
In the case of `Cc1cc(NC(=O)c2c([N+](=O)[O-])c(C)nn2C)no1`, the AC50 is reported as “inactive”.
For `O=C(CSCc1ccc(Cl)cc1)Nc1nccs1`, the AC50 was 5.62 µM (active).
In the case of `COc1cc2c(cc1OC)C(C(=O)Nc1ccc3c(c1)OCCO3)C(c1cccnc1)N(C)C2=O` (stereo not drawn), the AC50 is reported as “inactive”.
For `Cc1ccc(-c2nn(-c3ccccc3)cc2/C=N/NS(=O)(=O)c2ccccc2)cc1`, the AC50 was “inactive”.
With `NC(N)=N/N=C(\c1ccc(Cl)cc1)C1CC1` the activity, negative = inhibition was 1.81% [at 11.4 µM] (inactive).
`C[C@@](N)(Cc1c[nH]c2ccccc12)C(=O)O` was tested, and the activity, negative = inhibition was 5.35% [at 11.4 µM] (inactive).
In the case of `CCOC(=O)c1c(NC(=O)/C=C/c2ccc3c(c2)OCO3)sc(C)c1CC`, the AC50 is reported as “inactive”.
For `O=C(c1cnccn1)N1CCC[C@@]2(CCN(Cc3ccncc3)C2)C1`, the AC50 was “inactive”.
`Cc1cc(C)nc(SCc2nnc(SCC(N)=O)n2Cc2ccco2)n1` was tested, and the AC50 was “inactive”.
`CCN(CC)CCOC(=O)[C@@H](c1ccccc1)C1CCCCC1` was tested, and the AC50 was 0.631 µM (active).
`O=C(Oc1ccccc1)N1CCC2(CC1)CN(c1ncccn1)C2` was tested, and the AC50 was “inactive”.
With `Cc1ccc(NC(=S)N2CCN(C3CCCCC3)CC2)cc1` the AC50 was 14.1 µM (active).
`COc1ccc(-c2nc3cnc(N4CCN(C)CC4)nc3n(C)c2=O)cc1` was tested, and the AC50 was “inactive”.
`Cc1cc2cc(CNC(=O)CC(C)C)ccc2n1C` was tested, and the AC50 was “inactive”.
For `CC(C)OCCCN1C(=O)c2ccccc2C1C(=O)NC1CCCCC1` (stereo not drawn), the AC50 was “inactive”.
`O=c1c2ccccc2nc2n1CCC2` was tested, and the AC50 was “inactive”.
With `C[C@@H]1C[C@H]2[C@H]3C[C@@H](F)C4=CC(=O)C=C[C@]4(C)[C@@]3(Cl)[C@@H](O)C[C@@]2(C)[C@@H]1C(=O)COC(=O)C(C)(C)C` the AC50 was “inactive”.
`COc1ccc(CNC(=O)C2CC(c3cccc([N+](=O)[O-])c3)=NO2)cc1` (stereo not drawn) was tested, and the AC50 was 5.01 µM (active).
In the case of `CC(=O)NCCNc1nc(-c2ccc3c(c2)OCO3)nc2ccccc12`, the AC50 is reported as 12.6 µM (active).
In the case of `CCN(CC(=O)Nc1ccc(N2CCOCC2)cc1)Cc1nc2ccccc2c(=O)[nH]1`, the AC50 is reported as “inactive”.
With `CC(C)[C@H](CO)Nc1nc(Nc2cc(N)cc(Cl)c2)c2ncn(C(C)C)c2n1` the AC50 was “inactive”.
For `O=C1N=C(N2CCC(Cc3ccccc3)CC2)S/C1=C/c1cn[nH]c1-c1ccccc1`, the AC50 was “inactive”.
For `CN(C)c1ccc(-c2nc(NCc3cccnc3)c3ccccc3n2)cc1`, the AC50 was 7.94 µM (active).
For `COCCNc1cc(-c2c(C)noc2C)ncn1`, the AC50 was “inactive”.
In the case of `CNc1cc(-c2c(C)noc2C)ncn1`, the AC50 is reported as “inactive”.
For `CCOc1nc(NC(C)C)nc(NC(C)C)n1`, the AC50 was “inactive”.
In the case of `C[C@]12CC[C@H]3c4ccc(OC[C@H]5CO5)cc4CC[C@H]3[C@H]1CC[C@@H]2O`, the activity, negative = inhibition is reported as -13.3% [at 11.4 µM] (inactive).
In the case of `N[C@@H](Cc1ccccc1)C(=O)O`, the activity, negative = inhibition is reported as 4.66% [at 11.4 µM] (inactive).
With `O=S(=O)(N/N=C\c1ccc2c(c1)OCO2)c1ccc(Cl)cc1` the AC50 was 7.94 µM (active).
`O=C(c1ccc(Cl)cc1)N1CCN(c2cc(=O)[nH]nc2-c2ccccc2)CC1` was tested, and the AC50 was “inactive”.
With `Cc1cnc(CNc2ncncc2-c2ccoc2)cn1` the AC50 was “inactive”.
In the case of `O=c1c(-c2ccc(Cl)cc2)nc2cncnc2n1Cc1ccccc1Cl`, the AC50 is reported as “inactive”.
With `OCCn1cnc2c(SCc3ccccc3)ncnc21` the activity, negative = inhibition was -0.741% [at 11.4 µM] (inactive).
With `COc1ccc(C(=O)OC(C)CN2CCN(C)CC2)cc1OC` (stereo not drawn) the AC50 was 3.55 µM (active).
For `COC(=O)[C@@]1(Cc2ccc(F)cc2)[C@H]2c3cc(C(=O)N4CCCC4)n(Cc4ccc(Cl)c(C(F)(F)F)c4)c3C[C@H]2CN1C(=O)c1ccccc1`, the AC50 was “inactive”.
For `COC(=O)NCC(c1cccnc1)N1CCN(c2ccccc2OC)CC1` (stereo not drawn), the AC50 was “inactive”.
`Cc1ccc(-n2c(SCC(=O)NCc3ccco3)nc3sc4c(c3c2=O)CC(C)(C)SC4)cc1` was tested, and the AC50 was 2.82 µM (active).
For `COCCn1c(=O)c(-c2cc(F)cc(F)c2)nc2cnc(N3CCOCC3)nc21`, the AC50 was “inactive”.
In the case of `CCCCC(=O)NC(Nc1cc(C)ccn1)(C(=O)OCC)C(F)(F)F` (stereo not drawn), the AC50 is reported as “inactive”.
`O=C(O)CCC(=O)N1CCN(c2ccccn2)CC1` was tested, and the AC50 was “inactive”.
`NCCCNCCCCNCCCN` was tested, and the AC50 was “inactive”.
In the case of `CCC(C#CCN1CCCCC1)(CC)OCCC#N`, the AC50 is reported as “inactive”.
With `NC1CCN(c2cccc(Cl)n2)CC1` the AC50 was 10 µM (active).
`CC1(C)S[C@@H]2[C@H](NC(=O)[C@@H](NC(=O)N3CCNC3=O)c3ccccc3)C(=O)N2[C@H]1C(=O)O` was tested, and the AC50 was “inactive”.
`Cc1cnc(NC(=O)CCCc2nc3ccccc3s2)s1` was tested, and the AC50 was “inactive”.
With `O=c1c(-c2ccccc2)nc2cnc(N3CCOCC3)nc2n1C1CC1` the AC50 was “inactive”.
`O=C(Nc1ccccc1)OC[C@H](CN1CCCCC1)OC(=O)Nc1ccccc1` was tested, and the AC50 was 0.398 µM (active).
For `O=C(O)Cc1ccc2ocnc2c1`, the AC50 was “inactive”.
With `COc1cccc(Cn2c(=O)c(-c3cn(C)c4ccccc34)nc3cnc(N4CCOCC4)nc32)c1` the AC50 was “inactive”.
`CCOC(=O)Cc1cc(=O)n2[nH]c(C)c(C#N)c2n1` was tested, and the AC50 was “inactive”.
For `COC(=O)CC[C@@H](C)[C@H]1CC[C@H]2[C@H]3CC[C@H]4C[C@@H]5CC[C@@]4(C)C3(O5)[C@@H](Br)[C@@H](Br)[C@@]12C`, the activity, negative = inhibition was -11.7% [at 11.4 µM] (inactive).
`Cc1ccc(/C=C/c2nnc(-c3ccc(C)cc3)o2)cc1` was tested, and the AC50 was “inactive”.
For `CCc1cccc(CC)c1NC(=O)CN(CC(=O)O)CC(=O)O`, the AC50 was “inactive”.
`CC(C)c1ccc(O)c(NC(=O)c2ncn[nH]2)c1` was tested, and the AC50 was “inactive”.
`CC(C)CC(=O)N1CCN(Cc2cccc(F)c2)CC1` was tested, and the AC50 was 8.91 µM (active).
With `CC(=O)Nc1ccc(NC(=O)Cn2c(-c3ccc(F)cc3)cnc2SCC(=O)Nc2c(C)cccc2C)cc1` the AC50 was “inactive”.
In the case of `Cc1ccc(S(=O)(=O)N(C)c2cc(S(=O)(=O)N3CCC(C)CC3)c(C)cc2C)cc1`, the AC50 is reported as “inactive”.
In the case of `COC(=O)c1cc(NC(=O)/C=C/c2ccc3c(c2)OCO3)cc(C(=O)OC)c1`, the AC50 is reported as “inactive”.
With `CC1(C)C2([N+](=O)[O-])CN3CC1([N+](=O)[O-])CN(C2)C3c1ccccc1` (stereo not drawn) the AC50 was “inactive”.
With `Cc1ccc2nc(NC(=O)COC(=O)c3ccc(Br)o3)sc2c1` the AC50 was 15.8 µM (active).
For `COc1ccc(NC(=O)c2ccc(COc3ccccc3)o2)cc1`, the AC50 was “inactive”.
In the case of `CO[C@H]1COC(=O)C/C=C\[C@@H](C)COC(=O)[C@@H](CCSC)NC(=O)C/C=C\[C@@H]1C`, the activity, negative = inhibition is reported as 14% [at 11.4 µM] (inactive) and 6.2% [at 11.4 µM] (inactive).
`FC(F)(F)c1ccccc1-c1cncnc1NCc1cccs1` was tested, and the AC50 was 15.8 µM (active).
For `Cc1ccc(C(C(=O)NC2CCCCC2)N2CCN(C(=O)c3ccco3)CC2)cc1` (stereo not drawn), the AC50 was “inactive”.
For `O=C(N[C@@H](c1ccccc1)[C@@H]1C[C@H]1C(=O)NCc1ccccn1)OCc1ccccc1`, the AC50 was “inactive”.
In the case of `Nc1cc(N)nc(SCC(=O)c2ccccc2)n1`, the AC50 is reported as “inactive”.
`Cc1nc(S(=O)(=O)N(C)c2ccccc2)c(C#N)c(C)c1Cl` was tested, and the AC50 was “inactive”.
In the case of `COc1cc(Cl)c(CC(=O)c2c[nH]c3ccccc23)cc1OC`, the activity, negative = inhibition is reported as -18% [at 11.4 µM] (inactive).
`CN(C)c1ncc2nc(-c3cccs3)c(=O)n(-c3ccccc3)c2n1` was tested, and the AC50 was “inactive”.
For `CC(=O)NCCNc1ncncc1-c1ccc(N(C)C)cc1`, the AC50 was “inactive”.
`Cc1ccc(C(=O)CNc2nc3c(c(=O)[nH]c(=O)n3C)n2Cc2ccccc2)cc1` was tested, and the AC50 was “inactive”.
For `CC1=CC=CN2CC(O)CN=C12` (stereo not drawn), the AC50 was “inactive”.
For `Cc1ccc(NC(=O)NNC(=O)Cn2nc(-c3ccccc3)c(-c3ccccc3)c(C#N)c2=O)cc1`, the AC50 was “inactive”.
In the case of `Cc1onc(-c2c(F)cccc2Cl)c1C(=O)N[C@H]1C(=O)N2[C@H]1SC(C)(C)[C@H]2C(=O)O`, the AC50 is reported as “inactive”.
In the case of `COc1ccc(NC(=O)N2CCC3(CC2)CCN(C(=O)c2csnn2)CC3)cc1`, the AC50 is reported as “inactive”.
`O=C(c1ccc(Br)cc1)c1cc([N+](=O)[O-])ccc1N1CCCCC1` was tested, and the AC50 was “inactive”.
For `CC1=N/C(=C\c2ccc([N+](=O)[O-])cc2)C(=O)N1c1ccc(Br)c(C)c1`, the AC50 was “inactive”.
In the case of `O=C(Nc1cccc(C(=O)Nc2ccc(S(=O)(=O)O)c3cc(S(=O)(=O)O)cc(S(=O)(=O)O)c23)c1)Nc1cccc(C(=O)Nc2ccc(S(=O)(=O)O)c3cc(S(=O)(=O)O)cc(S(=O)(=O)O)c23)c1`, the AC50 is reported as “inactive”.
In the case of `O=C(O)c1cscc1Cc1cccs1`, the activity, negative = inhibition is reported as 14.2% [at 11.4 µM] (inactive).
`CC(SCc1cn2cc(Cl)ccc2n1)C(=O)O` (stereo not drawn) was tested, and the AC50 was “inactive”.
In the case of `CC1=C(CC(=O)O)c2cc(F)ccc2/C1=C\c1ccc(S(C)(=O)=O)cc1`, the AC50 is reported as “inactive”.
For `O=c1[nH]cc(CS(=O)(=O)Cc2c[nH]c(=O)[nH]c2=O)c(=O)[nH]1`, the activity, negative = inhibition was -1.45% [at 11.4 µM] (inactive).
`CCOC(=O)c1c(C)nc2c(c1-c1ccc(OC)cc1)C(=O)CC(C)(C)C2` was tested, and the AC50 was “inactive”.
In the case of `Cc1cnc(CNc2ccnc(-c3c(C)noc3C)n2)cn1`, the AC50 is reported as “inactive”.
In the case of `O=C(CCCN1CCC(O)(c2ccc(Br)cc2)CC1)c1ccc(F)cc1`, the AC50 is reported as 3.98 µM (active).
For `CN(N=O)c1ccc(/C=C\c2ccnc3ccccc23)cc1`, the activity, negative = inhibition was -11% [at 11.4 µM] (inactive).
In the case of `Cc1cccc(C(=O)NC(=S)N2CCN(C)CC2)c1`, the AC50 is reported as “inactive”.
For `CN1CCN(c2ncc3nc(-c4cc(F)cc(F)c4)c(=O)n(CCC#N)c3n2)CC1`, the AC50 was “inactive”.
For `CC(C)NC(=O)N1CCN(c2ccncc2S(=O)(=O)N2CCOCC2)CC1`, the AC50 was “inactive”.
In the case of `Cn1cccc1C(=O)N1CCC2(CC1)CCN(C(c1ccccc1)c1ccccc1)CC2`, the AC50 is reported as “inactive”.
For `CCCCN(C)CCCNC(=O)c1ccc(N2CCCC2=O)cc1`, the AC50 was “inactive”.
With `CCOC(=O)N/N=C1/C[C@@H](O)[C@@H](O)[C@@H]2[C@@H]3C(=O)N(Cc4ccc5c(c4)OCO5)C(=O)[C@H]3CC[C@@H]12` the activity, negative = inhibition was 6.47% [at 11.4 µM] (inactive).
